Assay results from PubChem BioAssay (EPA / NIEHS).
Inconclusive results are not listed. Active and inactive are the calls of the source. Rule for the calls: active = hit-call score of the fitted dose curve at least 0.9, where 1 is the maximum; inconclusive = response in the unintended direction; inactive = score below 0.9.

The molecules below were run against Peroxisome proliferator-activated receptor gamma (Homo sapiens) (UniProt P37231) (assay: ATG_PPARg_TRANS: Attagene TRANS-FACTORIAL HepG2 Assay for human Peroxisome Proliferator-activated Receptor-gamma (PPARg) (AID 2283007)).
How it was run: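 HepG2 cells are transiently transfected with GAL4-UAS reporter units driven by chimeric NR-Gal4 fusions and dosed for 24 h. Reporter mRNA is quantified by RT-PCR, 6-FAM labelling, HpaI digestion and capillary electrophoresis. Induction is scored against DMSO.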

Peroxisome proliferator-activated receptor gamma (Homo sapiens), sequence (P37231 whole entry, looked up, the tested form may be a part): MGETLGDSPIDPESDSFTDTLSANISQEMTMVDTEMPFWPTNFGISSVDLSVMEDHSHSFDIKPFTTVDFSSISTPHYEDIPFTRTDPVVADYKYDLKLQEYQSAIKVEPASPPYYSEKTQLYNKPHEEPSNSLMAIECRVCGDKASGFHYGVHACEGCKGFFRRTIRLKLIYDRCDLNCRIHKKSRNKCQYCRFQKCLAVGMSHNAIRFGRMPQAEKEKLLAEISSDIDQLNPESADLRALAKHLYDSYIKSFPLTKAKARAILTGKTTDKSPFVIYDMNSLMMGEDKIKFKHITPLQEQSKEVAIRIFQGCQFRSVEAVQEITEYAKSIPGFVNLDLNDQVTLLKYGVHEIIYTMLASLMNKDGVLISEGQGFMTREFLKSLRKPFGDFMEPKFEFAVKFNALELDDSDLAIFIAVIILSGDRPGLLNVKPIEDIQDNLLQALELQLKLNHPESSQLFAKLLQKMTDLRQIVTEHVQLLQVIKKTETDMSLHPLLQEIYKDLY

SMILES	AC50	outcome
CCCC1CCCC(=O)O1 (stereo not drawn)	23.4 µM (active)	–
CC(CC=O)CC(C)(C)C (stereo not drawn)	–	inactive
CCCCOC(=O)CCC(C)=O	–	inactive
O=S(=O)(O)c1ccc(Nc2nc(Nc3ccc(C=Cc4ccc(Nc5nc(Nc6ccc(S(=O)(=O)O)cc6)nc(N(CCO)CCO)n5)cc4S(=O)(=O)O)c(S(=O)(=O)O)c3)nc(N(CCO)CCO)n2)cc1	–	inactive
COC(=O)c1ccccc1C	–	inactive
CCCCCCCCCCCCCCCCCCOS(=O)(=O)O	8.35 µM (active)	–
CCC(C)c1ccccc1 (stereo not drawn)	–	inactive
CCC1COC(=O)O1 (stereo not drawn)	–	inactive
COC(C=C(C)CCC=C(C)C)OC	57.2 µM (active)	–
O=C(O)c1cc(O)c2ccccc2c1O	9.25 µM (active)	–
Cc1cc(C)c(C=O)c(C)c1	–	inactive
C=CCOC(=O)c1ccc(C(=O)OCC=C)c(C(=O)OCC=C)c1	27.7 µM (active)	–
O=C1CCCCC1C1CCCCC1 (stereo not drawn)	–	inactive
CO[Si](CCCS)(OC)OC	–	inactive
COC(=O)C=Cc1ccccc1	–	inactive
CCC(C)N (stereo not drawn)	–	inactive
Cc1ccc2c(c1)CCCN2	–	inactive
C1CCSC1	–	inactive
O=C(O)/C=C/c1ccccc1	–	inactive
CCCCC/C=C\C/C=C\CCCCCCCC(=O)O	11.9 µM (active)	–
C/C=C/C=C/CCCCCCCO	2.64 µM (active)	–

Each molecule was assayed against Nuclear receptor subfamily 1 group I member 2 (Homo sapiens) (UniProt O75469) (assay: ATG_PXR_TRANS: Attagene TRANS-FACTORIAL HepG2 Assay for human Pregnane X Receptor (PXR) (AID 2283008)).
How it was run: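 Measures mRNA induction of a GAL4-UAS-driven reporter in human HepG2 cells transiently expressing PXR fused to Gal4, following 24 h treatment. DMSO served as negative control and baseline.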

Nuclear receptor subfamily 1 group I member 2 (Homo sapiens), sequence (O75469 whole entry, looked up, the tested form may be a part): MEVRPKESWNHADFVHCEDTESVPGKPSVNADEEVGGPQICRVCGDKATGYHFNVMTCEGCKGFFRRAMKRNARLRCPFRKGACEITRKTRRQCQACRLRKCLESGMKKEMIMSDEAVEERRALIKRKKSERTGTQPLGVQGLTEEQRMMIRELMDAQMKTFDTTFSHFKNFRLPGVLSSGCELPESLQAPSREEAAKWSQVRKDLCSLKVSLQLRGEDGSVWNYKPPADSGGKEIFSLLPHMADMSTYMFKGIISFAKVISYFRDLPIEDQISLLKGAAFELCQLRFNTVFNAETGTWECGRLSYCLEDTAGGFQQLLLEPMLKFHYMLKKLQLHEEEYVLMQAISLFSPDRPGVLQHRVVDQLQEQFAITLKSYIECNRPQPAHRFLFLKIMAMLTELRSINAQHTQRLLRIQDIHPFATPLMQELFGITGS

SMILES	outcome	AC50
CC(=O)OCc1ccccc1	inactive	–
Cc1c[nH]c(=O)[nH]c1=O	inactive	–
CCCC1CCCC(=O)O1 (stereo not drawn)	inactive	–
CC(CC=O)CC(C)(C)C (stereo not drawn)	–	7.15 µM (active)
CCOC(=O)OC(=O)OCC	inactive	–
CCCCOC(=O)CCC(C)=O	inactive	–
COC(=O)c1ccc(C(=O)OC)c(C(=O)OC)c1	inactive	–
CCCCCCCCCCCCCCCCCCOS(=O)(=O)O	inactive	–
CCC(C)c1ccccc1 (stereo not drawn)	inactive	–
Cc1ccc(C)c(OCCCC(C)(C)C(=O)O)c1	–	20.7 µM (active)
CCC1COC(=O)O1 (stereo not drawn)	inactive	–
COC(C=C(C)CCC=C(C)C)OC	inactive	–
O=C(O)c1cc(O)c2ccccc2c1O	–	2.31 µM (active)
Cc1cc(C)c(C=O)c(C)c1	–	7.01 µM (active)
C=CCOC(=O)c1ccc(C(=O)OCC=C)c(C(=O)OCC=C)c1	inactive	–
c1ccc2cnccc2c1	inactive	–
O=C1CCCCC1C1CCCCC1 (stereo not drawn)	–	41.2 µM (active)
CO[Si](CCCS)(OC)OC	inactive	–
COC(=O)C=Cc1ccccc1	inactive	–
C=C(C)C(=O)OCC(O)COc1ccc(C(C)(C)c2ccc(OCC(O)COC(=O)C(=C)C)cc2)cc1 (stereo not drawn)	–	6.93 µM (active)
Cc1ccc2c(c1)CCCN2	inactive	–
C=CCCCCCCCCO	inactive	–
O=C(O)/C=C/c1ccccc1	inactive	–
O=C(O)CC(C(=O)O)S(=O)(=O)O (stereo not drawn)	inactive	–
CCCCC/C=C\C/C=C\CCCCCCCC(=O)O	inactive	–
C/C=C/C=C/CCCCCCCO	inactive	–
CC(C)CC(=O)OCc1ccccc1	inactive	–
